# From PubChem
# The sample as a whole holds a higher share of hits than the screen did.
# L3MBTL1 inh: L3MBTL1 (human) inhibition | AlphaScreen L3MBTL1–H3K9me1 peptide binding | Potency, µM (series often up to 57.1 µM), without a hit: at the top dose activity, negative = inhibition, usual class: inhibitors | hit rate 0.66% among 230,000 | AID 485360; note: nearly all actives have a fitted effect of over 60% in size
#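 L3MBTL1 50 nM + b-AHA-H3(1-15)K9me1 75 nM, 30 min RT; compound added, 30 min RT; streptavidin donor/Ni-chelate acceptor beads 10 ug/mL each final, 30 min RT dark; AlphaScreen read.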
# APEX1 inh: blocks human APE1 abasic DNA cleavage; P27695; recombinant APE1, TAMRA/BHQ-2 abasic DNA cleavage fluorescence; Potency, µM (top dose mostly 65.8 µM), inactives show at the highest dose activity change, negative = inhibition, most hits filed as inhibitors; hit rate 0.35% among 350,000; AID 2517;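 note: plate controls were vehicle for no effect and reference inhibitor for full effect; nearly all actives have a fitted effect of over 55% in size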
# Target sequence (P27695 whole entry, looked up): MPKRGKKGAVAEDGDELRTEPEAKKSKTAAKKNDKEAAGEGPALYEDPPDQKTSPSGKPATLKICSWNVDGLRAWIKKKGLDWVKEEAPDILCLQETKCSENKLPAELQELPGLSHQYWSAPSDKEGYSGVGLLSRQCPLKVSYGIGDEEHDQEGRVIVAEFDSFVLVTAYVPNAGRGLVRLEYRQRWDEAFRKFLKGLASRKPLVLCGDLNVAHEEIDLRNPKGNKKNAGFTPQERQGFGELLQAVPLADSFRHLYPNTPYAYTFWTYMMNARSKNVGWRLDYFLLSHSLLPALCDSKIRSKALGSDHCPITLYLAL
#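 Enzyme (0.75 nM final) and test compound are incubated 15 min at room temperature before adding 50 nM quenched THF abasic-site duplex. Cleavage dequenches TAMRA, followed at 525/598 nm over three reads one minute apart.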
# TDP1 block: TDP1 (human) enzyme inhibition | Q9NUW8 | Potency, µM (highest dose often 130 µM), inactives show at the top dose activity change, negative = inhibition, most hits filed as inhibitors | recombinant TDP1, AlphaScreen DNA substrate cleavage | hit rate 0.28% among 350,000; note: nearly all actives have a fitted effect of over 40% in size
#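 Signal: AlphaScreen proximity between streptavidin donor and anti-FITC acceptor beads on intact substrate. Reaction: Tdp1 1 nM, substrate 15 nM final, 5 min RT after 15 min compound preincubation.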
# BLM helicase inh: inhibitors of human Bloom syndrome helicase BLM; P54132; recombinant BLM DNA unwinding, fluorescence dequenching; Potency, µM (series often up to 56.1 µM), for the others: at the top dose activity change, negative = inhibition, most hits filed as inhibitors; hit rate 0.2% among 350,000; AID 2528;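 note: plate controls were vehicle for no effect and no enzyme for full effect; nearly all actives have a fitted effect of over 35% in size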
# JMJD2E inh: blocks human JMJD2E demethylase activity; B2RXH2; hit rate 1.6% among 230,000; Potency, µM (top dose mostly 57.1 µM), for the others: at the top dose activity change, negative = inhibition, hits mostly inhibitors; AID 2147; JMJD2E catalytic domain, FDH-coupled NADH fluorescence (FDH is formaldehyde dehydrogenase);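 note: 0% = wells with enzyme and -100% = buffer wells without enzyme; nearly all actives have a fitted effect of over 50% in size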
# Target sequence (B2RXH2 1-337 limits assumed): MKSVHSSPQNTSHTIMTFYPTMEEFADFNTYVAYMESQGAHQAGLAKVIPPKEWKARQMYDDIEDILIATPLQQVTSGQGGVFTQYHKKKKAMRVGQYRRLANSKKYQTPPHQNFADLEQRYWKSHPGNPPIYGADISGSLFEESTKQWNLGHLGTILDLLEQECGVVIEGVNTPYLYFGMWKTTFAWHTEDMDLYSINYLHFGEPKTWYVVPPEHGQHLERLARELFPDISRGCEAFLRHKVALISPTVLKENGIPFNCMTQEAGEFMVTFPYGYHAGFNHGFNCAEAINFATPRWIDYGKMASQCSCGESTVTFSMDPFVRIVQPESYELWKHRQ
# RECQ1 inh-1: inhibitors of human RECQ1 DNA helicase. Potency, µM (doses to about 57.3 µM), for the others: at the highest dose activity, negative = inhibition, usual class: inhibitors. hit rate 0.54% among 240,000. AID 2549. RECQ1 DNA unwinding, red fluorescence kinetic read. P46063;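 note: plate controls were vehicle for no effect and no enzyme for full effect; nearly all actives have a fitted effect of over 30% in size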
#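 RECQ1T1 50 nM; forked duplex (20 bp + 30-nt ss tails) 200 nM, ATP 2 mM final; pH 8.0, 2 mM MgCl2, 2.5 ug/ml poly(dI-dC); 15 min compound preincubation; discontinuous kinetic read over 2 h at RT.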
# RECQ1 conf: confirmation of human RECQ1 helicase inhibitors; hit rate 28% among 610; shares compounds with RECQ1 inh-1; Potency, µM (doses to about 229 µM), inactives show at the highest dose activity change, negative = inhibition, usual class: inhibitors; RECQ1 helicase DNA unwinding, fluorescence; note: nearly all actives have a fitted effect of over 45% in size
# RECQ1 ADP FP: counter-screen for RECQ1 inhibitors: ADP displacement | shares compounds with RECQ1 inh-1 | ADP fluorescence polarization displacement counterscreen | Potency, µM (highest dose often 228 µM), for the others: at the top dose activity change, negative = inhibition, hits mostly inhibitors | hit rate 27% among 530; note: nearly all actives have a fitted effect of over 45% in size
# RECQ1 inh-2: RECQ1 helicase inhibition confirmed, round 2. recombinant RECQ1 DNA unwinding, red fluorescence. Potency, µM (highest dose often 119 µM), for the others: at the highest dose activity, negative = inhibition, hits mostly inhibitors. AID 504841. shares compounds with RECQ1 inh-1. hit rate 15% among 1,100; note: nearly all actives have a fitted effect of over 50% in size
# Numbers without * were called inactive; i = inactive; ? = inconclusive; · = no result shown; [ ] = another dose, or the depositor's remark. Unless noted, calls come from the whole dose curve; as a rule, active = well fitted curve in the direction sought with a large enough effect; inconclusive = small, poorly fitted or top-dose-only effect, or another doubt; inactive = no such curve, though single readings can be large; an effect the other way counts as inactive or inconclusive. Unless noted, % is set by controls: 0 for no effect and ±100 for the full control effect; potency is the fitted concentration of half-maximal effect.
SMILES,L3MBTL1 inh,APEX1 inh,TDP1 block,BLM helicase inh,JMJD2E inh,RECQ1 inh-1,RECQ1 inh-2,others
COc1ccc(-c2cc(=O)c3c(O)c(OC)c(O[C@@H]4OC(COC5OC(C)C(O)C(O)[C@@H]5O)C(O)C(O)C4O)cc3o2)cc1 (some centres undefined),·,-6.9%,-11.7%,-0.3%,?,-5.2%,·,
COC(=O)c1ccc(O)c(Sc2cc(C(=O)OC)ccc2O)c1,6.4%,?,5.3%,-1.9%,?,i,·,
Cc1ccc(OCCCCn2c(CCNC(=O)C3CCCCC3)nc3ccccc32)cc1,·,·,0.9%,·,·,·,·,
O=c1cc(-c2ccccc2)nc2nc(-c3ccco3)[nH]n12,-8.5%,-6.5%,2.2%,-15.0%,?,25.1µM*,-4.2%,
Cc1cc(C(F)(F)F)n2[nH]c(=O)c(N=Nc3ccccc3)c2n1,·,0.1%,9.9%,3.0%,?,10µM*,·,RECQ1 conf=2.6%[114 µM];RECQ1 ADP FP=12.8%[91.9 µM]
CCCCC#Cc1ccc(C(=O)NNC(=O)Nc2ccccc2)o1,0.3%,5.1%,-13.7%,-7.8%,-4.9%,28.2µM*,?,
COc1ccc(-c2ccc(CCC(=O)O)n2NC(=O)c2cccs2)cc1,19.6%[11.4 µM],-5.8%,-1.2%,-1.9%,2.0%,-0.2%,·,
COc1ccc(/C=C2\COc3ccccc3C2=O)cc1OC,-1.2%,6.2%,2.4%,-3.4%,0.0%,i,·,
CCCCC1=CC2=CC(=O)C(C)(OC(=O)CC)C(=O)C2=CN1CCCN(CC)CC (centres undefined),·,-0.8%[12.4 µM],8.3%[12.3 µM],-9.4%[12.4 µM],-3.4%[11.4 µM],5.7%[11.5 µM],·,
CCN1CCN(c2cc(C)c3cc(NC(=O)c4cc(OC)c(OC)c(OC)c4)ccc3n2)CC1,·,·,4.4%,1.2%,·,·,·,
O=C1/C(=C/c2ccco2)Oc2c1ccc(O)c2CN1CCCCC1,?,?,?,-4.0%,?,?,-17.4%,
CCCC1=NN2C(=N)/C(=C\c3ccc(SCc4ccco4)o3)C(=O)N=C2S1,·,3.98µM*,·,?,?,10µM*,35.5µM*,
CS(=O)(=O)c1ccc2c(c1)sc1nc(=O)c(/C=C3/C=CC(=O)C(O)=C3)c(N)n12,?,25.1µM*,-10.3%,25.1µM*,3.16µM*,15.8µM*,7.94µM*,
COc1ccccc1C(=O)N=Nc1c(O)[nH]c2ccc([N+](=O)[O-])cc12,-7.8%,2.4%,5.9%,-7.0%,-0.7%,-7.5%,·,
O=C1CCc2cc(S(=O)(=O)Nc3ccccn3)ccc2N1,·,·,-0.8%,·,·,·,·,
O=C(Cc1nnc(-c2nc3ccccc3[nH]2)o1)Nc1cc(C(F)(F)F)ccc1Cl,·,·,0.9%,·,·,·,·,
CC(C)(C)n1ncc2c(=O)n(Cc3ccccc3C(F)(F)F)cnc21,·,-0.4%,·,·,·,·,·,
CC(NC(=O)/C(=C/c1cccc([N+](=O)[O-])c1)NC(=O)c1ccco1)C(=O)O (centres undefined),7.9%,20.9%,0.0%,2.1%,4.8%,-10.9%,·,RECQ1 conf=-0.2%;RECQ1 ADP FP=8.4%
Cc1cccc(N2CCN(C(=O)Cc3ccc(-n4c(=O)[nH]c5ccsc5c4=O)cc3)CC2)c1C,-10.6%,16.8%,5.3%,2.5%,?,-9.9%,·,RECQ1 conf=-9.6%;RECQ1 ADP FP=20.9%
CCn1c(C)c(C)c2cc(C(=O)Nc3cccc(Cl)c3)ccc21,-13.2%,7.4%,5.0%,-11.6%,?,7.94µM*,-15.8%,RECQ1 conf=-13.8%[114 µM];RECQ1 ADP FP=10.2%[91.9 µM]
Cc1ccc(OC(=O)c2cc(-c3ccc4c(c3)OCCO4)on2)c(C)c1,·,·,-12.0%,-10.8%,·,·,·,
CCOC(=O)c1cc(-c2ccc(N)cc2)sc1N,-5.7%,-0.1%,9.3%,0.2%,-4.0%,-5.5%,·,
C1CCC[C@H]2CCCN3CC[C@H](CCCCCC[C@@H]4CCCN5CC[C@H](CC1)OC45)OC23,·,-1.1%,1.2%,·,·,-15.3%,·,
COCc1cc(=O)n2[nH]c(-c3ccsc3-n3c(C)ccc3C)cc2n1,·,25.1µM*,·,?,?,?,-24.0%,
O=C(N/N=C/c1ccc(-c2ccc(S(=O)(=O)Nc3ncccn3)cc2)o1)c1cc2ccccc2cc1O,·,?,·,?,?,3.55µM*,·,RECQ1 conf=44.7µM*;RECQ1 ADP FP=-12.0%[91.9 µM]
SMILES,L3MBTL1 inh,APEX1 inh,TDP1 block,BLM helicase inh,JMJD2E inh,RECQ1 inh-1,RECQ1 inh-2,others
CCOC(=O)C1=C(O)/C(=C/c2ccc(OCC(=O)O)c(OC)c2)SC1=Nc1ccc(OCC)cc1,2.3%,-2.5%,5.3%,-3.8%,-1.7%,-4.0%,·,
O=S(=O)(c1ccccc1)c1nc(NC2CC2)sc1Cl,?,16.8%,0.5%,-1.7%,-9.3%,39.8µM*,-5.0%,
CCOc1cccc(=O)c2c(C)n(-c3ccc(C(=O)O)cc3)c(C)c12,?,?,·,33.4%,?,?,?,
COc1ccc(CN2C(=O)c3ccccc3C2C(=O)NC2CCCC(C)C2C)c(OC)c1 (centres undefined),·,0.8%,2.6%,-9.3%,-0.9%,3.16µM*,-10.2%,RECQ1 conf=-5.9%[114 µM];RECQ1 ADP FP=18.9%[91.9 µM]
Cc1ccc(-n2c(=O)c(C#N)cc3c(=O)n4ccccc4nc32)cc1,-6.1%,?,1.8%,-2.5%,?,35.5µM*,1.0%,
CC(=O)C1=C(C)OC2(O)c3ccccc3C(=O)C12O (centres undefined),-9.0%,?,-2.8%,-26.6%,?,?,-11.6%,
Cc1ccccc1CNC(=O)c1oc2c(c1C)-c1nn(Cc3ccc(Cl)cc3)cc1CC2,·,·,5.2%,-11.0%,·,·,·,
Cc1cc(=O)[nH]c(N2CCOCC2)n1,1.1%,-3.1%,2.5%,0.7%,-7.7%,i,·,
COc1cccc(NC(=O)CSc2nc3ccc(NC(=O)c4ccco4)cc3s2)c1,·,·,3.6%,-3.5%,·,·,·,
COc1ccc(C2CC(=O)Nc3cc(OC)c(OC)cc32)cc1Br (centres undefined),-13.0%,7.0%,7.8%,-3.4%,·,·,·,
COc1cccc(-c2nnc(SC(C(=O)c3c[nH]c4ccccc34)c3ccccc3)n2C)c1 (centres undefined),0.0%,-5.9%,4.5%,-4.1%,5.9%,-7.4%,·,RECQ1 conf=2.1%;RECQ1 ADP FP=14.6%
